Experimental data: PubChem BioAssay AID1508600 (Functional Genomics Laboratory (NCATS/FGL), 2020)
Among all 53,000 sequences or so, about 3,700 (7%) were called active. The sample as a whole holds a higher share of actives than the screen did. Values without a mark were called inactive.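 The calls were made as follows: active = gene knockdowns whose robust z-score for IL-1 alpha signal is at least 2 or at most -2, so actives lie on both sides; inactive = the rest.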

Experiment: Components of the Cytosolic LPS Sensing Pathway: Gene Identification via Genome-wide siRNA Screen;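 also: robust z of the log signal after scaling to non-targeting control siRNA wells of the plate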
Details: RAW264.7 macrophages, IL-1a HTRF, actives lie on both sides, screened at 100 nM (by protocol), cells primed 5 h with Pam3CSK4 first
Outline: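 Supernatant IL-1a by HTRF from RAW264.7 cells primed with Pam3CSK4 (5 hours) and transfected with LipidA (24 hour) after 48h siRNA knockdown at 100 nM; cell viability checked with CellTiter-Glo.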
Work on GACCUACCAGAUGAAGGUCTT against Vmn1r28 yielded a z-score of 0.29. In the case of GGUUUUUGAGUUUCUGAUUTT against Vps8, the z-score is reported as 1.28. Work on GCUCAUGGACCAACCUAUGTT against Olfr1180 yielded a z-score of 0.501. In the case of CCUAGGUCAUAUUUCUCCATT against Bgn, the z-score is reported as 0.224. Work on CGAAGGUCUGUUCGAGAACTT against Morn4 yielded a z-score of 0.668. With GCAUUCAGGACCUGUGGCUTT against Olfr890 the z-score was -2.33 (active). CCGGACCAUCUUCGACAGUTT against Pmepa1 gave a z-score of -0.783. Sequence GGAUUAGGAUCAGCAGGAUTT against Accs has a z-score of 1.01. With GCAUUAAAGGAGUCCGAAUTT against Cpn1 the z-score was -0.328. GGGUAAAGGAGAUUGUGAUTT against Ppfibp2 showed a z-score of -0.103. In the case of UGGCCUGAUCAUGAACAGUTT against S100a7a, the z-score is reported as 1.21. Sequence GGCUUGUUUCCAAAAUAGGTT against Rflna has a z-score of 0.327. GCUUCUGUGGGCAACAGUUTT against Cryba1 gave a z-score of 0.0577. For “GGACUAGCAGUAAUAAAAGTT against Zdhhc9”, the z-score was -2.37 (active). With GGAAUUUGUCAACCGGACCTT against St6galnac6 the z-score was 3.31 (active). In the case of GGUGUCUUUACGUCUCCCATT against Neto1, the z-score is reported as -2.56 (active). With GCUGAAGUAGGGUUUAUUATT against Gdap10 the z-score was 0.786. For GCUAACUUGCUCAUGCAAATT against Txlnb, the z-score was -0.00758. In the case of GCCGCUUAAGAGGGAUUAUTT against Mrpl15, the z-score is reported as -0.394. For GGAGAAAUAAAUGACUUGCTT against Zswim2, the z-score was -0.762. For CGAAUACUACGCCAAGAUUTT against Abca2, the z-score was -0.867. With GAAAGGAAAGCUAGCCAUGTT against Gm5622 the z-score was 0.614. GUGCAAACGGCAAACAUUCTT against 1700001G17Rik showed a z-score of 1.89. Sequence GCGAAAAAGAUCGUCCUUGTT against Polr3a has a z-score of -0.444. With GCAAGAUCCGUACAUAGCATT against Wdr48 the z-score was -1.43. With GGACAUGACCAAAAGGCUGTT against Zfp706 the z-score was 3.84 (active). In the case of GCCCUUACAUAAUAGCUUGTT against Tacr2, the z-score is reported as 1.56. With CGAACAGUGCUUCGUAUGUTT against Lims1 the z-score was -1.04. GGUGCUCAUGCAGGUCCAUTT against Slc25a25 gave a z-score of -0.356. Work on GGAAGCACUUCUGCUUUCUTT against Azin2 yielded a z-score of -0.0234. For GGCUCUUGUCACAUGAUCATT against Jagn1, the z-score was -1.77. In the case of GGAAAGAGGGAAACUAAUUTT against Abhd17a, the z-score is reported as -0.694. For GGAACUCCUGGAGCAGAACTT against Tbc1d10b, the z-score was -2.52 (active). GUGGACUUUUAGCAAUCAGTT against Olfr98 gave a z-score of -1.55. For GGGUUCUCAAGGUUGCAUUTT against Frs3, the z-score was 1.15. Work on CCCACUGAUGAUUACGUUCTT against Irf5 yielded a z-score of -0.247. In the case of GGAAGAACAAAAAACCAUGTT against Sf3b2, the z-score is reported as -2.14 (active). In the case of GCGUGCUGUGUAAGAGUGUTT against Gja4, the z-score is reported as -2.5 (active). CCUUGUUUGAAUAACGAACTT against 5830427D03Rik gave a z-score of -1.73. For GCAAGCCCUGGAAGAAUUATT against Nat8, the z-score was 2.26 (active). Sequence GGCAAAUAGUUUCUUCAAUTT against Npnt has a z-score of -0.485. CCAUUUCUUUCAGUGGCUGTT against Olfr48 showed a z-score of -0.47. In the case of GGGAUAGUUACCUAAGACATT against Adarb2, the z-score is reported as 0.593. Work on CCUAGUAAUCAGUUUGAAUTT against Ak4 yielded a z-score of 1.17. GGCAGAUGUACUGAUUAAATT against Tmprss11g showed a z-score of 1.05. For CCCUAAGGAGUUUUGCGUUTT against Ikzf4, the z-score was 1.58. Work on GGUUACAGAAGAAUUAGAATT against Ift57 yielded a z-score of 9.9e-05. GGUUAAGACCUUAAACAGATT against Prl4a1 gave a z-score of 0.0572. ACCUUUUCAAAUCUGUGCGTT against Uts2b showed a z-score of -0.928. In the case of GGACUUCAUGGGUCGCUUUTT against Gstm2, the z-score is reported as -0.185. GGCAGGUAUGGAUGUAUUGTT against Renbp gave a z-score of -1.72. CGGCCUGGGUCCCGUGGACTT against Hs3st6 showed a z-score of -1.18. For CCUCGAGUGGUUGGAUAAGTT against Vps25, the z-score was -2 (active). With GGAGCAGUAUAUCCUACAUTT against Olfr510 the z-score was 2.82 (active). For “GCGAAGAGAUGCUAACUAUTT against Dhx8”, the z-score was -2.86 (active). Work on GUCACUGAUACUCAAUAAATT against Vmn1r172 yielded a z-score of -1.45. For CCAAAACAACCACAAGUAGTT against Zfp385c, the z-score was -2.96 (active). With CCCAUCAAUGCUGUUAAUUTT against Entpd5 the z-score was 0.128. Sequence GCUCCAUCUACAAACAAUGTT against Gpr37l1 has a z-score of 1.53. In the case of GGUGGAGAAACAAAUUAGUTT against Rab9, the z-score is reported as 1.47. In the case of GGAGAAGAACGAGAAACGUTT against Nyap2, the z-score is reported as 0.904. For GGUUAUGGUAUUAACAGGUTT against Slc17a4, the z-score was 0.112. For GGAUUAUGGACCUCUUGGUTT against 4930595M18Rik, the z-score was 0.554. In the case of GGAAGUACAGAAUUUUGAATT against Sft2d2, the z-score is reported as 1.46. With GGUUGAAGCAGAAGAUAAUTT against Asnsd1 the z-score was -2.2 (active). With GGAAUGUCAAUCUUGAGAGTT against Asprv1 the z-score was -0.812. Work on GGAAAAACAGCUUAACACUTT against Pate4 yielded a z-score of 0.66. GGAAAACAAGAAAGAUGAATT against Snupn gave a z-score of -1.05. With CGUUAGUCUGUGAAUGCACTT against Emc10 the z-score was -0.442.
